This assay has as its system KM-20L2. The assay is described as follows: NCI tumour cell line growth inhibition, 48 h.

Entries with a potency or affinity are not part of this list. Only a part of the results of these assays is listed, not drawn at random.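 Test compounds were applied to cells in 96-well plates for 48 hours at 5 doses. At the GI50, growth is halved.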

CADMIUM DICHLORIDE, CHEMBL1458880: the GI50 was determined as 100 µM.
